# Data reported in PubChem BioAssay AID1985 (Southern Research Specialized Biocontainment Screening …, 2009).
# About 1,000 (43%) of roughly 2,300 compounds were called active. So high a share suggests a set chosen from earlier hits. The list shows a part of the results. Entries with a potency or affinity are not part of this list. Values without a mark were called inactive. How the calls were made is not given here.
# Test: modified counter assay using GFP fluorescence, PhoP regulon inhibitor project, dose response (AID 1985)
# Conditions: S. Typhi, 4 h; series mostly up to 150 µM; inhibition: at the top concentration
row,SMILES,inhibition [%]
1,Cc1ccc(-c2csc(NC(=O)C[n+]3cc(-c4ccccc4)n4c3CCC4)n2)cc1,-33.3
2,CCOC(=O)C1CCCN(C/C(O)=C(\C#N)c2nc(-c3ccccc3)cs2)C1 (configuration not stated),-20.3
3,O=C(C[n+]1cc(-c2ccc(Cl)cc2)n2c1CCC2)N1c2ccccc2Sc2ccccc21,33.5
4,O=C(O)c1csc(-c2ccc(Cl)cc2)n1,36.8
5,CC(=O)N(CCC1(c2ccc(C)cc2)CCOC(C(C)C)C1)Cc1ccco1 (configuration not stated),18.1
6,Cc1cccc(/C(N)=N/OC(=O)N2CCOCC2)c1,25.3
7,CCOC(=O)C1CCN(Cc2nc(-c3ccc(OC)c(OC)c3)no2)CC1,-15.2
8,O=C(Cn1[nH]c(=O)c2ccccc2c1=O)Nc1ccc(-c2nnc3n2CCCCC3)cc1,10.1
9,CC(=O)c1ccc(NC(=O)CN2CCCCCC2)cc1,15.7
10,COC(=O)c1ccc(CSc2ccc3nnc(-c4ccc(OC)c(OC)c4)n3n2)o1,-11.5
11,COc1ccc(S(=O)(=O)NCCSCc2ccco2)cc1Cl,12.5
12,CCN1CCCC1Cn1cnc2c([nH]c3ccc(Cl)cc32)c1=O (configuration not stated),26.1
13,Clc1ccc(CONc2ncnc3nonc23)c(Cl)c1,12.7
14,CCCCCCCCn1ccc(=N)cc1,15.6
15,O=c1c2ccccc2nc(-c2ccoc2)n1CCc1ccccc1,18.5
16,O=C(On1c(-c2ccccc2)nc2ccccc2c1=O)c1ccco1,25.2

row,SMILES,inhibition [%]
1,CCC(O)CNc1nc(SC)nc2sc3c(c12)CCN(C)C3 (configuration not stated),6.31
2,CN1C(=O)C2(Nc3ccccc3-c3nc4ccccc4n32)c2ccccc21 (configuration not stated),3.48
3,O=C(N/N=C\c1cccc([N+](=O)[O-])c1O)C1COc2ccccc2O1 (configuration not stated),-26.6
4,CCCCCN1C(=O)/C(=C/c2c(N3CCc4ccccc4C3)nc3ccccn3c2=O)SC1=S,-12.8
5,COc1cccc2cc(C(=O)Nc3ccccc3C)/c(=N/O)oc12,-16.5
6,Clc1ccc(N/N=C/c2cccs2)nn1,7.58
7,CCN(CC)Cc1c(C(=O)N/N=C/c2cccs2)nnn1-c1nonc1N,28.9
8,Cn1cc(C(=O)N/N=C/C(Br)=C/c2ccccc2)ccc1=O,4.35
9,C/C(=N\NC(=O)c1c(Br)c(C)nn1C)c1ccc(NC(=O)c2ccoc2C)cc1,5.71
10,Cc1ccnc(NC(=O)CCC(=O)N(CC(=O)NC2CCCCC2)C2CCCC2)c1,-5.33
11,COC(=O)C1C(=O)C2=C(CC1C)Nc1ccccc1NC2c1ccc(C)s1 (configuration not stated),-5.97
12,CC(C(=O)NC1CCCCC1)N1CCN(C)CC1 (configuration not stated),-31.5
13,CN(C)c1nnnn1-c1ccc(Oc2ccccc2)cc1,24.8
14,COC(=O)c1sccc1NC(=S)NCc1ccc(Cl)cc1,-3.82
15,CC1CCN(C(=O)CSc2nnc(Cc3cc(=O)[nH]c(=O)[nH]3)n2-c2ccc(Cl)cc2)CC1,17.4
16,Cn1nnnc1SCC(=O)Nc1ccccc1-c1ccccc1,9.74
